Rows were chosen to be rich in hits. Some 2.4% of all compounds tested hit in one or more screens of this group.
D2 ag-1: activates the human D2 dopamine receptor. DiscoveRx PathHunter D2 beta-arrestin, luminescence, 90 min; 100% = 57 uM dopamine signal. AID 624465. 0.084% of 360,000 active. P14416. activation, % (no concentration beside the values); in the data active = activation above about 40%
Target sequence (P14416 whole entry, looked up): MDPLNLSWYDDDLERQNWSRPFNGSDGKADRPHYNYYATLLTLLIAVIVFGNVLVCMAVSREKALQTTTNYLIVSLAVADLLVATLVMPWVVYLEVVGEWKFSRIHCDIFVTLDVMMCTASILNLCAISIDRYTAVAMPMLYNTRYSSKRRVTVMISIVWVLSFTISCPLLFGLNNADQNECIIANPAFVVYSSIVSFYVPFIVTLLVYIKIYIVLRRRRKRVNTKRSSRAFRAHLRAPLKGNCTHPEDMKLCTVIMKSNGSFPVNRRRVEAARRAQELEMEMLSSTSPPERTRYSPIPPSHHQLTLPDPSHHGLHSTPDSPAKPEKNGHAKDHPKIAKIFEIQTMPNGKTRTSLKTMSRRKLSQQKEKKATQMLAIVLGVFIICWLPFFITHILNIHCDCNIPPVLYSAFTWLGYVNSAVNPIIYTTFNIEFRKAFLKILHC
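DiscoveRx PathHunter D2 beta-arrestin cells (2,100/well) attached overnight, then compound-stimulated 90 min at 37 C in HBSS/10 mM HEPES/0.1% Tween-20 buffer; beta-galactosidase complementation read by luminescence after 1 h at ambient temperature. Dopamine 57 uM final (EC100) as control.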
D2 antag: antagonizes the human D2 dopamine receptor; P14416; 2% of 340,000 active; HEK293 TREx D2 cells, calcium flux, dopamine EC80; inhibition, % at 10 µM; AID 485344; in the data active = inhibition above about 30%; inactive = below that, where a call was filed; also: 0% is about no effect
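Measurement of antagonist activity uses fluorescent calcium dye in inducible HEK293 T-REx D2 cells: 10 s baseline, compound addition with 180 s read, EC80 dopamine addition with a further 180 s read.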
D2 PAM-1: positive allosteric modulators of human D2 dopamine receptor; 0.34% of 340,000 active; potentiation, % at 10 µM; AID 485347; HEK293 T-REx D2, calcium flux, EC20 dopamine potentiation; P14416;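 active = potentiation over 3 SD above the plate norm, cut at about 30% in these data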; also: 0% is about no effect
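Cells plated with tetracycline inducer and held overnight at 30 C; calcium dye loaded 30–90 min at room temperature; baseline taken, compound added and read 180 s; EC20 dopamine then added and read 180 s.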
D2 PAM-2: human D2 receptor positive allosteric modulation. P14416. DiscoveRx D2 beta-arrestin cells, luminescence, 90 min; 100% = 57 uM dopamine signal. potentiation, % (concentration not given with the values). 0.23% of 360,000 active. AID 624464; in the data active = potentiation above about 50%
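PathHunter beta-arrestin assay in DiscoveRx D2 cells. Compounds were added with an EC20 of dopamine (50 nM final) for 90 min at 37 deg C. Luminescence was read 1 h after detection reagent, with 57 uM dopamine as the EC100 control.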
D2 ag-2: activates the human D2 dopamine receptor. P14416. HEK293 T-REx D2 cells, calcium flux agonist mode. AID 485358. activation, % at 2 µM. 0.53% of 340,000 active;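 active = activation over 3 SD above normal in the single-dose calcium agonist read, cut at about 30% in these data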; also: 0% is about no effect
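Tetracycline-induced HEK293 T-REx cells with force-coupled D2 receptor, plated overnight at 30 C, loaded with no-wash calcium dye. After a 10 s baseline, compound was pin-added and calcium flux read kinetically for 180 s; calcium rises flagged agonists.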
The depositor's hits bear a star; ? = inconclusive; . = not tested or not shown.

SMILES | D2 ag-1 | D2 antag | D2 PAM-1 | D2 PAM-2 | D2 ag-2
C[C@H]1CCC[C@H](O)CCCCCc2cc(O)cc(O)c2C(=O)O1 | -3 | 32* | 7 | 2 | 1
Cc1c(Cl)cccc1NC(=O)CN1C(=O)C(C)N=C(c2ccccc2)c2ccccc21 (centres undefined) | . | . | 18 | . | 0
CNC(=S)NC1CC2CCCC(C1)N2CC(C)C (centres undefined) | 0 | . | . | -15 | .
CCCC12CN3CC(C)(CN(C1)C3c1ccccn1)C2=O (centres undefined) | . | . | 6 | . | 0
COc1ccc2c(c1)C1OCCNC1CC2 (centres undefined) | 1 | . | . | -11 | .
Cc1cccc(NC(=O)Cn2cc(C(=O)c3ccccc3)c3ccccc32)c1 | . | . | -3 | . | 0
COc1ccc(CCN)cc1O | 4 | . | . | -17 | .
O=c1[nH]c2ccccc2n1C1CCN(C(c2ccnc3ccccc23)c2nnnn2-c2ccc3c(c2)OCCO3)CC1 (centres undefined) | ? | . | . | 50* | .
Fc1cccc(F)c1CN1CCN(c2ccc(Cl)cc2)CC1 | -1 | -12 | 2 | -14 | 0
COc1cc(C)cc(CN2CC=C(c3ccccc3)CC2)c1O | 8 | 88* | -30 | -21 | -8
CC1CN(c2cc([N+](=O)[O-])ccc2Cl)CC(C)N1 (centres undefined) | -3 | 69* | -19 | -4 | 0
CCN(CC)C(=O)c1ccc(NC(=O)CCn2nc(-c3ccc(Cl)cc3)c3ccccc3c2=O)cc1 | . | . | -9 | . | -1
CN1CCN(c2ccc([N+](=O)[O-])cc2Cl)CC1 | -3 | 10 | -7 | -16 | 1
COc1ccc2c(CCN)c[nH]c2c1 | 0 | 8 | -5 | -15 | 1
CCCCCCN1CCN(c2ccccc2Cl)CC1 | 2 | 76* | -28 | -11 | 4
Cc1ccc(NC(=O)CN2C(=O)CN=C(c3ccccc3)c3ccccc32)cc1Cl | . | . | -11 | . | 0
C=CCn1c(O)c(C(CC)=NC2CC2)c(=O)[nH]c1=O | 0 | 39* | -12 | 11 | 0
CC(=NCCC1=CCCCC1)c1c(O)n(-c2ccccc2)c(=O)[nH]c1=O | -5 | 31* | -9 | -3 | 0
Cc1ccccc1-c1nn2c(=O)cc(CN3CCN(C(=O)COc4ccccc4Cl)CC3)nc2s1 | . | . | -4 | . | 0
CNCCc1c[nH]c2ccc(O)cc12 | 55* | . | . | ? | .
CCc1ccc(NC(=O)c2cccn(Cc3cccc([N+](=O)[O-])c3)c2=O)cc1 | . | . | -1 | . | 15
Cc1[nH]c2ccccc2c1C(=O)CN1CC=C(c2ccccc2)CC1 | -3 | 10 | -28 | -8 | 3
c1ccc2c(CN3CCN(C4CCCCC4)CC3)c[nH]c2c1 | -1 | -10 | -10 | -18 | 0
O=C(COc1ccccc1[N+](=O)[O-])N1CCN(CCc2ccncc2)CC1 | . | . | -8 | . | 1
COc1ccccc1N1CCN(CCc2ccccc2)CC1 | 0 | 73* | -32 | -7 | 1
SMILES | D2 ag-1 | D2 antag | D2 PAM-1 | D2 PAM-2 | D2 ag-2
COc1ccc(OCC(=O)N2CCN(Cc3cccc(OC)c3OC)CC2)cc1 | . | . | -3 | . | .
Cc1ccc(CN2C3CCCC2CC(NC(=S)NCc2ccccc2)C3)cc1 (centres undefined) | -1 | 104* | -30 | -2 | 1
Cc1ccc(Cn2cccc(C(=O)Nc3ccc4c(c3)OCCO4)c2=O)cc1 | . | . | -1 | . | -1
CN1CC[C@]2(c3cccc(O)c3)Cc3nc4ccccc4cc3C[C@H]2C1 | . | 40* | -7 | . | -1
COc1ccccc1OCC#CCN1CCCCCC1 | 0 | . | . | -10 | .
CCOC(=O)c1c(C)n(Cc2ccco2)c2c1cc(O)c1ccccc12 | ? | -9 | -6 | 72* | 1
CNC(C)Cc1ccccc1Sc1ccc(O)cc1 (centres undefined) | -4 | 67* | -21 | -42 | 0
CC1(C)OC(c2ccccc2)=C/C(=C/C=C2C(=O)NC(=S)NC2=O)O1 | 9 | 63* | 1 | 4 | 9
COc1ccccc1N1CCN(Cc2ccc(Br)cc2)CC1 | -3 | 94* | -21 | -66 | 0
Cc1cccc(NC(=O)Cn2cc(C(=O)c3ccccc3)c3ccccc32)c1C | . | . | -4 | . | 1
COc1cc2occc2c2oc(=O)ccc12 | 0 | 33* | -1 | -23 | -1
Cc1ccsc1C(=O)C1CCCN(Cc2cccc(OCCO)c2)C1 (centres undefined) | -1 | 52* | -23 | -17 | 0
COC(=O)C1=C(c2ccc(F)cc2OCc2ccccc2)C[C@@H]2CC[C@H]1N2C(=O)NCc1ccccc1C(F)(F)F | -3 | -6 | 4 | -10 | 0
Cc1cccc(-n2c(/C=C/c3cn(C)c4ccccc34)nc3ccccc3c2=O)c1 | . | . | -4 | . | 0
Cc1ccc(Cn2cccc(C(=O)Nc3ccc(C)c(Cl)c3)c2=O)cc1 | . | . | 12 | . | -2
CCOc1ccc(CN2CCCC(C(=O)c3ccccc3OC)C2)cc1 (centres undefined) | 7 | 72* | -24 | -21 | 0
CC(=O)OCC[N+](C)(C)C | -4 | -17 | 6 | 1 | 45*
N#Cc1cccc(NC(=O)c2sc3nc4c(cc3c2N)N2CCC4CC2)c1 | . | . | 2 | . | 0
Clc1cccc(N2CCNCC2)c1 | -4 | 35* | -21 | -33 | 1
Cc1oc(-c2ccc(Cl)cc2)nc1CN1C(=O)CN=C(c2ccccc2)c2ccccc21 | . | . | -4 | . | .
CC(=NCCN1CCOCC1)c1c(O)n(Cc2ccccc2)c(=O)[nH]c1=O | 1 | -7 | 0 | -6 | 0
CCN1C(=O)NC(=O)/C(=C/c2cc(C)n(-c3sc(C)c(C)c3C#N)c2C)C1=O | 0 | -24 | 44* | 11 | -2
COc1ccc(CNC(=O)CCC(=O)N2C[C@H]3C[C@H](C2)c2cccc(=O)n2C3)cc1OC | -3 | 36* | -2 | -26 | 0
COc1cc(Br)cc(CN2CCN(C)CC2)c1O | -1 | 5 | -29 | -18 | -1
Fc1ccc2c(c1)nnn2C1CCN(Cc2ccccc2)CC1 | -3 | 82* | -26 | -37 | 1
Cc1cc(O)c(CN2CCN(c3ccccc3)CC2)cc1C | -2 | 49* | -34 | -31 | 6
CC1=NN=C(c2ccc(N)cc2)c2cc3c(cc2C1)OCO3 | 70* | -1 | -1 | 28 | 1
O=[N+]([O-])c1ccc(N2CCNCC2)cc1NCc1ccco1 | -1 | 61* | -24 | -30 | -1
CC[C@H]1C2C[C@H]3[C@@H]4N(C)c5ccccc5C45C[C@H](C2[C@H]5O)N3[C@@H]1O (some centres undefined) | -2 | 36* | -10 | -26 | 1
O=C(COc1ccccc1Cl)N1CCN(CCc2ccncc2)CC1 | . | . | 19 | . | -1
